Measured values from PubChem BioAssay AID1159580 (chemical genetic matrix, 2015).
The whole screen tested about 5,500 compounds, of which about 2,000 (36%) were called active. Inconclusive results (about 18%) are left out. Rule as the data show it: active = normalized growth mostly below about 0.91 (no sharp cut-off); inconclusive = no clear call, values can overlap the other calls; inactive = mostly above about 0.92. The list shows a part of the results.

Assay: chemical genetic growth profiling, strain panel (AID 1159580);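 also: tested at 20 µM; growth read once vehicle control cultures reached saturation at 30 °C; 1 = growth at the plate median or of vehicle wells; lower values mean less growth of the strain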
Conditions: growth OD

Measured: normalized growth

CC1(C)C[C@@H]2C(=O)CC[C@H]3O[C@]3(C)CC[C@H]21
inactive: S. cerevisiae deletion strains, locus YJR075W, strain HOC1, stronger effect = lower value 1.01 | S. cerevisiae deletion strains, locus YKL009W, strain mrt4, stronger effect = lower value 0.985 | S. cerevisiae deletion strains, locus YKL068W, stronger effect = lower value 0.997 | S. cerevisiae deletion strains, locus YKL085W, strain MDH1 (second series), stronger effect = lower value 0.996 | S. cerevisiae deletion strains, locus YKL085W, strain MDH1, stronger effect = lower value 0.996 | S. cerevisiae deletion strains, locus YKL160W, strain elf1, stronger effect = lower value 1.01 | S. cerevisiae deletion strains, locus YKL190W, strain CNB1, stronger effect = lower value 1.01 | S. cerevisiae deletion strains, locus YKR001C, strain vps1, stronger effect = lower value 0.994 | S. cerevisiae deletion strains, locus YKR026C, strain gcn3, stronger effect = lower value 1.02 | S. cerevisiae deletion strains, locus YKR091W, strain srl3, stronger effect = lower value 1.01 | S. cerevisiae deletion strains, locus YLL001W, strain dnm1, stronger effect = lower value 0.985 | S. cerevisiae deletion strains, locus YLL026W, stronger effect = lower value 1.01 | S. cerevisiae deletion strains, locus YLL041C, strain sdh2, stronger effect = lower value 1.01 | S. cerevisiae deletion strains, locus YLR027C, strain aat2, stronger effect = lower value 1.03 | S. cerevisiae deletion strains, locus YLR039C, strain RIC1, stronger effect = lower value 1.07 | S. cerevisiae deletion strains, locus YLR058C, strain SHM2, stronger effect = lower value 1.01 | S. cerevisiae deletion strains, locus YLR102C, strain apc9, stronger effect = lower value 0.991 | S. cerevisiae deletion strains, locus YLR113W, strain HOG1, stronger effect = lower value 0.951 | S. cerevisiae deletion strains, locus YLR221C, strain rsa3, stronger effect = lower value 1.04 | S. cerevisiae deletion strains, locus YLR258W, strain gsy2, stronger effect = lower value 0.995 | S. cerevisiae deletion strains, locus YLR262C, strain YPT6 (second series), stronger effect = lower value 1.05 | S. cerevisiae deletion strains, locus YLR262C, strain YPT6, stronger effect = lower value 1.06 | S. cerevisiae deletion strains, locus YLR268W, strain sec22, stronger effect = lower value 0.992 | S. cerevisiae deletion strains, locus YLR320W, strain mms22, stronger effect = lower value 1.04 | S. cerevisiae deletion strains, locus YLR330W, strain CHS5, stronger effect = lower value 1.01 | S. cerevisiae deletion strains, locus YLR342W, strain FKS1 (second series), stronger effect = lower value 0.987 | S. cerevisiae deletion strains, locus YLR342W, strain FKS1, stronger effect = lower value 1.01 | S. cerevisiae deletion strains, locus YLR357W, strain rsc2, stronger effect = lower value 1 | S. cerevisiae deletion strains, locus YLR370C, strain arc18, stronger effect = lower value 1.01 | S. cerevisiae deletion strains, locus YLR371W, strain rom2, stronger effect = lower value 0.998 | S. cerevisiae deletion strains, locus YLR384C, strain iki3, stronger effect = lower value 1.03 | S. cerevisiae deletion strains, locus YLR418C, strain cdc73, stronger effect = lower value 1.01 | S. cerevisiae deletion strains, locus YML016C, strain PPZ1, stronger effect = lower value 1 | S. cerevisiae deletion strains, locus YML032C, strain rad52, stronger effect = lower value 0.983 | S. cerevisiae deletion strains, locus YML120C, strain ndi1, stronger effect = lower value 0.999 | S. cerevisiae deletion strains, locus YML124C, strain tub3, stronger effect = lower value 0.995 | S. cerevisiae deletion strains, locus YMR058W, strain fet3, stronger effect = lower value 1.03 | S. cerevisiae deletion strains, locus YMR078C, strain ctf18, stronger effect = lower value 0.989 | S. cerevisiae deletion strains, locus YMR125W, strain sto1, stronger effect = lower value 1.01 | S. cerevisiae deletion strains, locus YMR129W, stronger effect = lower value 1.01 | S. cerevisiae deletion strains, locus YMR205C, strain PFK2, stronger effect = lower value 1 | S. cerevisiae deletion strains, locus YMR223W, strain ubp8, stronger effect = lower value 0.991 | S. cerevisiae deletion strains, locus YMR231W, strain pep5, stronger effect = lower value 1.02 | S. cerevisiae deletion strains, locus YMR263W, strain SAP30, stronger effect = lower value 1.02 | S. cerevisiae deletion strains, locus YMR307W, strain GAS1, stronger effect = lower value 1.01 | S. cerevisiae deletion strains, locus YNL067W, strain RPL9B, stronger effect = lower value 1.01 | S. cerevisiae deletion strains, locus YNL071W, strain lat1, stronger effect = lower value 1.01 | S. cerevisiae deletion strains, locus YNL128W, strain TEP1, stronger effect = lower value 1.02 | S. cerevisiae deletion strains, locus YNL153C, strain GIM3, stronger effect = lower value 1.02 | S. cerevisiae deletion strains, locus YNL183C, strain NPR1, stronger effect = lower value 0.905 | S. cerevisiae deletion strains, locus YNL209W, strain ssb2, stronger effect = lower value 1.01 | S. cerevisiae deletion strains, locus YNL233W, strain BNI4, stronger effect = lower value 1.02 | S. cerevisiae deletion strains, locus YNL248C, strain rpa49, stronger effect = lower value 1.04 | S. cerevisiae deletion strains, locus YNL250W, strain rad50, stronger effect = lower value 0.998 | S. cerevisiae deletion strains, locus YNL271C, strain bni1, stronger effect = lower value 0.997 | S. cerevisiae deletion strains, locus YNL298W, strain CLA4, stronger effect = lower value 0.996 | S. cerevisiae deletion strains, locus YNL307C, strain MCK1, stronger effect = lower value 0.99 | S. cerevisiae deletion strains, locus YNL322C, strain KRE1 (second series), stronger effect = lower value 1 | S. cerevisiae deletion strains, locus YNL322C, strain KRE1, stronger effect = lower value 1.01 | S. cerevisiae deletion strains, locus YNR049C, strain mso1, stronger effect = lower value 1.02 | S. cerevisiae deletion strains, locus YNR052C, strain pop2, stronger effect = lower value 0.999 | S. cerevisiae deletion strains, locus YOL006C, strain TOP1, stronger effect = lower value 1.07 | S. cerevisiae deletion strains, locus YOL012C, strain htz1 1.57 | S. cerevisiae deletion strains, locus YOL147C, strain pex11, stronger effect = lower value 0.997 | S. cerevisiae deletion strains, locus YOR001W, strain rrp6, stronger effect = lower value 1.02 | S. cerevisiae deletion strains, locus YOR061W, strain CKA2, stronger effect = lower value 1.01 | S. cerevisiae deletion strains, locus YOR069W, strain VPS5, stronger effect = lower value 1 | S. cerevisiae deletion strains, locus YOR070C, strain gyp1, stronger effect = lower value 1.02 | S. cerevisiae deletion strains, locus YOR080W, strain dia2, stronger effect = lower value 1.03 | S. cerevisiae deletion strains, locus YOR083W, strain WHI5, stronger effect = lower value 1.01 | S. cerevisiae deletion strains, locus YOR106W, strain vam3, stronger effect = lower value 0.995 | S. cerevisiae deletion strains, locus YOR136W, strain idh2, stronger effect = lower value 0.996 | S. cerevisiae deletion strains, locus YOR144C, strain elg1, stronger effect = lower value 0.995 | S. cerevisiae deletion strains, locus YOR184W, strain ser1, stronger effect = lower value 0.962 | S. cerevisiae deletion strains, locus YOR231W, strain MKK1, stronger effect = lower value 0.947 | S. cerevisiae deletion strains, locus YOR265W, strain rbl2, stronger effect = lower value 1.03 | S. cerevisiae deletion strains, locus YOR270C, strain vph1, stronger effect = lower value 1.07 | S. cerevisiae deletion strains, locus YOR290C, strain snf2, stronger effect = lower value 0.995 | S. cerevisiae deletion strains, locus YOR316C, strain cot1, stronger effect = lower value 0.992 | S. cerevisiae deletion strains, locus YPL051W, strain arl3, stronger effect = lower value 1 | S. cerevisiae deletion strains, locus YPL055C, strain LGE1, stronger effect = lower value 1.04 | S. cerevisiae deletion strains, locus YPL078C, strain atp4, stronger effect = lower value 0.992 | S. cerevisiae deletion strains, locus YPL106C, strain sse1, stronger effect = lower value 0.984 | S. cerevisiae deletion strains, locus YPL240C, strain hsp82, stronger effect = lower value 1.02 | S. cerevisiae deletion strains, locus YPL241C, strain CIN2, stronger effect = lower value 1.01 | S. cerevisiae deletion strains, locus YPL256C, strain CLN2, stronger effect = lower value 0.983 | S. cerevisiae deletion strains, locus YPR119W, strain clb2, stronger effect = lower value 0.992 | S. cerevisiae deletion strains, locus YPR141C, strain kar3, stronger effect = lower value 0.991 | S. cerevisiae deletion strains, locus YPR163C, strain tif3, stronger effect = lower value 0.998 | S. cerevisiae deletion strains, locus YPR167C, strain met16, stronger effect = lower value 0.995 | S. cerevisiae deletion strains, strain wtn01, stronger effect = lower value 0.989 | S. cerevisiae strains, strain wild type, stronger effect = lower value 1.01
